# Experimental data as given in the supplement of paper PMC4954754.
# ± gives the uncertainty stated by the source.
# Tested on: HEK293T-Rex XBP1-RLuc
# Assay: XBP1-RLuc splicing reporter activation, triplicate, relative to 500 nM thapsigargin (% of thapsigargin); higher = stronger IRE1/XBP1s reporter activation
# Conditions: 6.8 µM; 18 h; screen: confirmation
# Description: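 HEK293T-Rex cells stably expressing the ERSE-firefly luciferase (BiP promoter, ATF6-preferring) or XBP1-splicing Renilla luciferase (IRE1/XBP1s) reporter, 1536-well plates, compound at 6.8 µM for 18 hr at 37 °C; luminescence read […] and expressed as % activation = 100*(compound - median DMSO)/(median 500 nM thapsigargin - median DMSO). Primary screen was single-pass; confirmation screen in triplicate (mean ± SD).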
row,Compound,XBP1-RLuc splicing reporter activation
1,O=C1N/C(=C/c2ccc(O)cc2)C(=O)N1Cc1ccc(Br)cc1,33.3 ± 4.9
2,CC(=O)Nc1ccc2nc(-c3ccc(OC(C)=O)cc3)sc2c1,21.7 ± 1
3,O=C1N/C(=C/c2ccc(O)cc2)C(=O)N1c1cccc(Cl)c1,61.1 ± 1.4
4,O=C(Nc1nc2c(s1)CCCC2)c1cccc2ccccc12,3.36 ± 1.8
5,COc1ccc(-c2csc(-c3ccc(O)cc3)n2)cc1,8.78 ± 1.3
6,CCCCNC(=O)c1cc(-c2ccc(F)cc2)on1,7.08 ± 0.26
7,CCOc1ccc(NC(=O)c2cccc(F)c2)c([N+](=O)[O-])c1,1.77 ± 2.1
8,COc1cn(-c2ccc(F)cc2)nc1C(=O)Nc1ccccc1SC,15.5 ± 1.8
9,O=C(N/N=C\c1ccccc1[N+](=O)[O-])c1[nH]nc2c1CCc1ccccc1-2,3.05 ± 1.7
10,O=C1N/C(=C/c2ccc(O)cc2)C(=O)N1c1ccccc1,49 ± 4.5
11,COc1cccc(C2=NOC(C(=O)Nc3cc(C)ccc3O)C2)c1 (stereo not given),14.1 ± 0.22
12,Nc1ccc2nc(-c3ccc(Br)cc3)[nH]c2c1,12.5 ± 2
13,O=C(N/N=C\C(Br)=C\c1ccccc1)c1n[nH]c2c1CCCC2,7.86 ± 1.6
14,Cc1nn(-c2ccc(F)cc2)c2ncc(C(=O)NCc3ccco3)c(Cl)c12,110 ± 9.1
15,COc1ccc(/C=N/c2sc3c(c2C(N)=O)CCCC3)cc1,2.45 ± 0.41
16,COc1ccccc1/C=C/C(=O)Nc1ccc(Cl)cn1,-1.93 ± 1.5
17,N#C/C(=C(/O)c1cc(-c2ccccc2)nc2ccccc12)c1nc2ccccc2[nH]1,9.52 ± 1.4
18,COc1ccc(-c2csc(N(CC3CCCO3)C(=O)CCl)n2)cc1 (stereo not given),2.74 ± 0.89
19,Cc1ccn2cc(-c3ccc(O)c(O)c3)nc2c1,17.8 ± 5
20,Cc1ccc(O)c(NC(=O)CSc2ccccc2)c1,10.5 ± 5.2

row,Compound,XBP1-RLuc splicing reporter activation
1,O=c1[nH]c(COc2ccccc2)nc2sc3c(c12)CCCC3,4.82 ± 0.69
2,Oc1ccc(-c2csc(-c3cccnc3)n2)cc1O,15.2 ± 0.9
3,COc1ccc(/C(C)=N/OC/C(O)=C(\C#N)c2nc3ccccc3[nH]2)cc1OC,24.6 ± 1.4
4,Nc1ccc2nc(-c3ccccn3)[nH]c2c1,18.7 ± 1.1
5,CCCCCC(=O)Nc1ccc(C(=O)Nc2ccccc2O)cc1,9.29 ± 0.42
6,Oc1ccc(-c2cn3ccccc3n2)cc1O,20.8 ± 2
7,C=CCNC(=O)c1cc(-c2cccs2)on1,7.78 ± 0.96
8,Cc1cc(C)c(OCC(=O)N/N=C/c2ccc(O)c(O)c2)c(Br)c1,17.1 ± 1.1
9,CNC(=O)c1ccccc1Nc1cc(NC(=O)Cc2ccc(F)c(F)c2)ncc1C(F)(F)F,91.3 ± 2.1
10,Cc1ccc(O)c(NC(=O)c2cc(-c3ccc(F)cc3)on2)c1,15.9 ± 0.37
11,Cc1ccccc1-c1cc(=O)c2cc(Cl)ccc2o1,8.38 ± 3.8
12,Oc1ccc(-c2csc3nc(-c4ccccc4)nn23)c(O)c1,15.3 ± 1.7
13,Cc1cc(C)nc(/N=C(\N)Nc2ccc(OCc3ccccc3)cc2)n1,78.3 ± 5.3
14,CCOc1cc(/C=C2/NC(=O)N(Cc3ccc(F)cc3)C2=O)ccc1O,33.6 ± 2.1
15,COc1cccc(-c2nc3ccc(N)cc3[nH]2)c1,9.9 ± 1.3
16,CC(C)c1ccc(/C=N\NC(=O)c2ccccc2)cc1,6.81 ± 0.33
17,Cc1cc2nc(/C(C#N)=C/c3ccco3)[nH]c2cc1C,4.3 ± 0.47
18,O=c1/c(=C/c2ccc(O)c(O)c2)sc2nc3ccccc3n12,6.32 ± 0.52
19,O=C(N/N=C/c1cccc(O)c1O)c1ccccn1,27 ± 0.75
20,O=c1[nH]c(/C=C2\C=Nc3ccccc32)c(O)n1-c1ccc(Cl)cc1,43.1 ± 3.6
